High-throughput results deposited in PubChem by The Scripps Research Institute Molecular Screening Center.
DAX1 StAR inh – DAX1 (NR0B1) inhibition, primary screen | HEK293T StAR-luciferase reporter, SF-1/DAX-1 repression relief | 370,000 compounds, 1.1% hits | inhibition, % at 6.8 µM;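 active = inhibition above the mean over all tested compounds plus 3 SD, cut at about 3.6% in these data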;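 note: 0% = DAX-1 cells with DMSO and 100% = cells lacking DAX-1 with DMSO; higher inhibition means more luminescence from relief of DAX-1 repression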
SMARCA2 activ – SMARCA2 function activation, primary screen; 370,000 compounds, 1% hits; AID 652017; MG213 cells, MMTV-luciferase reporter, dexamethasone, overnight; activation, % at 9.1 µM; in the data active = activation above about 7.8%;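 note: 0% = vehicle wells and 100% = reference activator wells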
hgDAF12 agonist – activates the H. glycines DAF-12 receptor ligand-binding domain; HEK293 GAL4-hgDAF12 UAS-luciferase reporter, agonist luminescence; normalized to butyrate control; activation, % at 6.8 µM; 370,000 compounds, 1.8% hits;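 active = activation above a cutoff set at the mean of all screened compounds plus 3 SD, cut at about 10% in these data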;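 note: 0% = DMSO wells and 100% = sodium butyrate wells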
hcDAF-12 act – activates DAF-12 receptor from parasite H. contortus; HEK293 hcDAF-12 lit1-tk-luc reporter, luminescence; 0% DMSO, 100% Δ7-dafachronic acid; activation, % at 6.8 µM; 370,000 compounds, 1.4% hits; AID 652067;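 active = activation above the mean of all tested compounds plus 3 SD, cut at about 5.5% in these data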;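 note: 100% = response to 3 µM Δ7-dafachronic acid high control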
ssDAF-12 act – activates DAF-12 receptor from parasite S. stercoralis | HEK293 ssDAF-12/GRIP1 lit1-tk-luc reporter, luminescence; % of 3 µM dafachronic acid response | activation, % at 6.8 µM | 370,000 compounds, 1% hits;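 active = activation above the mean over all tested compounds plus 3 SD, cut at about 0.9% in these data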;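 note: 0% = DMSO-only wells and 100% = 3 µM delta7-dafachronic acid wells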
LXR ag – activates human LXR-beta, counter-screen for hcDAF-12 agonists | HEK293 Gal4-LXR tk-luc reporter, luminescence, 24 h; normalized: DMSO 0%, positive control 100% | activation, % at 6.8 µM | AID 743027 | 3,400 tested, under 10 active | shares compounds with hcDAF-12 act;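 active = mean percent activation of the reporter above a cutoff set as the average over tested compounds plus their standard deviation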
Target sequence (P55055 whole entry, looked up, the tested form may be a part): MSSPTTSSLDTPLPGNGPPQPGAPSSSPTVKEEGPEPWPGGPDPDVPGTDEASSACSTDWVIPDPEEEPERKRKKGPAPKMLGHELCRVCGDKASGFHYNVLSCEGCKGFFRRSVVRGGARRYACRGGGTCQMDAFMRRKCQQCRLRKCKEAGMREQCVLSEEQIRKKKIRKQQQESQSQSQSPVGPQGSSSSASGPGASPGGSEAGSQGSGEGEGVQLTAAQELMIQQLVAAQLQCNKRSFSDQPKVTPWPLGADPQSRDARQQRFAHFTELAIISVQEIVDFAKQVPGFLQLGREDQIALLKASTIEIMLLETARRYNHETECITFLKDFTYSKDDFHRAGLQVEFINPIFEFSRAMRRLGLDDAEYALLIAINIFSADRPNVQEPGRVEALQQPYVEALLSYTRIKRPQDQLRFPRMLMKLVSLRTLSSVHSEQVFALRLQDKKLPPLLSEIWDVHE
hcDAF12 ag – confirmation of H. contortus DAF-12 agonists; shares compounds with hcDAF-12 act; HEK293 hcDAF-12 lit1-tk-luc reporter, luminescence; % of Δ7-dafachronic acid response; activation, % at 6.8 µM; 3,400 compounds, 61% hits; AID 743032;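 active = mean activation across triplicate tests above the threshold derived from the earlier primary screen, cut at about 5.5% in these data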;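 note: 0% = DMSO only wells and 100% = 3 µM Δ7-dafachronic acid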
* = called active by the depositor; / = not tested or not shown. Compounds with a hit are over-represented: about 4.2% of the library has one in this group of screens.

SMILES	DAX1 StAR inh	SMARCA2 activ	hgDAF12 agonist	hcDAF-12 act	ssDAF-12 act	LXR ag	hcDAF12 ag
COc1ccc(NS(=O)(=O)c2ccc(NC(=O)c3ccccn3)cc2)cc1	-4	-3	-2	-1	-1	/	/
Cc1ccnc(NC(=S)NC(=O)c2cccs2)c1	4.3*	4	19*	14*	2.1*	2	11*
COC(=O)c1ccc(Cn2ccc3ccc(-c4ccc5ccn(C(=O)c6ccc(C)cc6)c5c4)cc32)cc1	0	-2	-2	3	0	/	/
C=CCN(C)CC#Cc1ccc(F)cc1	1	0	-3	0	-1	/	/
O=C(Nc1ccc2cccnc2c1)c1ccc(Br)cc1	0	1	7	8.6*	0	0	7.0*
Cc1cccc(-c2cc3nc(C)cc(C)n3n2)c1	3	5	8	8.6*	1.6*	1	11*
CCCc1cc2c(=O)c(-c3nc4ccccc4s3)c(COCC(=O)O)oc2cc1O	1	8	9	6.8*	0.9*	0	7.7*
Clc1ccc(-n2nnc(-c3cccnc3Cl)n2)cc1Cl	1	2	5	2	0	/	/
O=C(CNCc1ccccc1[N+](=O)[O-])N1CCC2(CC1)OCCO2	2	0	13*	7.0*	0	0	5
CCOC(=O)C1=C(CSc2nc(-c3ccccc3)ccc2C#N)OC(N)=C(C#N)C1c1cccnc1 (stereo unspecified)	3	7	12*	7.2*	1.3*	1	9.4*
CCN(Cc1nc(-c2cccc(C)c2)no1)C(=O)c1ccc2c(c1)OCO2	1	-1	1	0	-1	/	/
Cc1ccccc1NC(=O)/C(C#N)=C\c1ccsc1	0	2	7	7.4*	-1	0	6.9*
Cc1ccc(CNc2nc3ccccc3n2C)o1	1	4	12*	7.8*	1.1*	1	8.3*
CC(=O)c1cccc(NC(=O)c2ccc(OC3CSC3)cc2)c1	0	4	4	1	-2	/	/
COC(=O)C1CN(Cc2ccccc2)CCS(=O)(=O)N1Cc1cn(Cc2ccc(Cl)cc2)nn1 (stereo unspecified)	-1	-5	0	-1	-1	/	/
Clc1ccc(CN2CCN(N=Cc3c4ccccc4cc4ccccc34)CC2)cc1	0	-4	-1	-1	0	/	/
Cc1nc2ccc(C(=O)NCCCN3CCCC3=O)cn2c1N(C)C(=O)CCc1ccccc1	0	-3	-1	-1	-1	/	/
Nc1cccc(C2=Nc3cccc4cccc(c34)N2)c1	1	-1	4	8.5*	0	0	5.7*
COc1cc(NC(=O)C2CCCN(S(=O)(=O)c3cc(OC)ccc3OC)C2)cc(OC)c1 (stereo unspecified)	0	-7	-1	-3	-1	/	/
COc1ccc(C(=O)Nc2nc(CC(=O)NCc3ccc(F)cc3)cs2)cc1	-1	1	-1	-1	-1	/	/
CN(C)c1ccc(C(=O)Nc2nc3c(s2)CCCC3)cc1	3.8*	0	12*	7.7*	-1	2	8.4*
O=C(N/N=C/c1c[nH]c2ccccc12)C1CC1c1ccccc1 (stereo unspecified)	-2	-6	-2	9.2*	-1	0	1
O=C(Nc1cccc([N+](=O)[O-])c1)c1ccccc1	0	-1	-2	-1	0	/	/
Cn1c(Cc2cccs2)nnc1SCC(=O)Nc1ccc2c(c1)OCO2	0	-3	-2	-2	-1	/	/
O=C(NC1CCCC1)C(c1ccco1)N1CCC(O)(c2ccc(Cl)cc2)CC1 (stereo unspecified)	-1	1	-4	0	-1	/	/
SMILES	DAX1 StAR inh	SMARCA2 activ	hgDAF12 agonist	hcDAF-12 act	ssDAF-12 act	LXR ag	hcDAF12 ag
COc1ccc(Cl)cc1C(=O)NCCN(C)C	1	-3	-1	0	-1	/	/
[O-][n+]1c2ccccc2c2n1CCCN=C2c1ccc(Cl)cc1	2	5	3	8.0*	1	0	8.6*
COc1cc(OC)cc(C2=Cc3ccc(OC)cc3C(CC(C)=O)N2c2ccc(-c3cccs3)cc2)c1 (stereo unspecified)	-4	-5	-4	-3	-2	/	/
COC(=O)c1c(C)[nH]c(C(=O)OC(C)C(=O)NC2CCCCC2C)c1C (stereo unspecified)	0	-5	-1	-2	-1	/	/
CCN(CC)C(=O)Cn1cc(S(=O)(=O)CC(=O)NCCc2ccccc2)c2ccccc21	-1	-2	0	7.6*	-1	0	1
COc1ccc(-c2noc(CSc3nnc(Cc4ccccc4)n3-c3ccc(Cl)cc3)n2)cc1	0	-4	2	-2	-2	/	/
CNC(=O)COC(=O)/C=C/c1c(C)nn(-c2ccccc2)c1C	0	2	1	8.4*	0	0	1
Cc1noc(NS(=O)(=O)c2ccc(N/C=C\C(=O)c3ccccc3)cc2)c1C	2	4	7	0	1	/	/
COc1ccc(Cn2ccc3ccc(-c4ccc5ccn(C(=O)C6CC6)c5c4)cc32)cc1	0	-1	8	2	0	/	/
Cc1ccsc1/C=N/NC(=O)c1ccc2c(c1)OCCO2	2	1	13*	8.1*	1	2	12*
Cc1cccc(NC(=O)C2COc3ccccc3O2)n1 (stereo unspecified)	0	3	1	-2	-1	/	/
Cc1nn(-c2ccccc2)c(C)c1/C=N/NC(=O)c1[nH][nH]c(=O)c1C	1	-1	4	1	0	/	/
Cn1c(CNc2ccc(Cl)cc2)nc2ccccc21	4.3*	6	13*	16*	2.9*	1	11*
Cc1ccc2cc(/C=N/Nc3nc4ccccc4[nH]3)c(Cl)nc2c1	2	7.8*	11*	13*	0.9*	1	15*
COc1ccc(C2c3[nH]c4ccccc4c3CCN2C(=O)c2ccc(=O)n(C)n2)c(F)c1 (stereo unspecified)	0	-1	8	6.9*	0	0	5
Oc1ccc(CNc2ccc(C(F)(F)F)cc2F)c2cccnc12	/	/	4	4	0	/	/
CCOc1ccccc1OCCn1nnc2ccccc21	0	-3	1	-1	-1	/	/
Cc1ccc(-n2nnc(-c3cnc4ccccc4c3)n2)cc1	2	7	10	9.9*	1.6*	2	14*
O=C(CS(=O)(=O)c1ccccc1)Nc1nc2ccccc2s1	0	0	5	7.1*	0	0	3
Cc1ccc(COc2ccc3c(c2)OCO3)cc1	1	7	10	1	0	/	/
